CHT PAM: allosteric activators of human choline transporter CHT; CHT-expressing cells, membrane potential dye, choline EC20; stronger effect = higher value; LV-AA mutant CHT in HEK293 cells; B-score at 10 µM; 310,000 tested, 0.49% active; AID 488977;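 active = initial fluorescence not abnormally high and integrated response B-score, plate-corrected, over 3 SD above library mean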
Target sequence (Q9GZV3 whole entry, looked up): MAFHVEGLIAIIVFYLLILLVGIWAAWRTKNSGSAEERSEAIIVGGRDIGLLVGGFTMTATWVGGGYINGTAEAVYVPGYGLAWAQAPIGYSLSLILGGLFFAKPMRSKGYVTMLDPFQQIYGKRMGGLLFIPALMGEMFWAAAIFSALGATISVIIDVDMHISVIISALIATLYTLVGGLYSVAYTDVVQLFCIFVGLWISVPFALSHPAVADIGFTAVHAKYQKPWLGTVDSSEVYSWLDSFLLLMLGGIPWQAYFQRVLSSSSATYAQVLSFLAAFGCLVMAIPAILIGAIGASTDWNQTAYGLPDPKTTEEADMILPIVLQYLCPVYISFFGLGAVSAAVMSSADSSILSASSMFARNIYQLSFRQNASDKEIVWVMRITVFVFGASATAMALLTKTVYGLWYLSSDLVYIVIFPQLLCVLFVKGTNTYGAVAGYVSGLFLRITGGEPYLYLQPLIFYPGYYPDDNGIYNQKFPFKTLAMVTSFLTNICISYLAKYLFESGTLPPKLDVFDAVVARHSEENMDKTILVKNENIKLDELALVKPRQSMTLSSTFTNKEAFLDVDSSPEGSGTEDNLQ
TMEM16A act: activators or potentiators of mouse TMEM16A chloride channel | AID 623877 | Q8BHY3 | HEK293 TMEM16A/YFP-H148Q/I152L, iodide quench fluorescence; stronger effect = lower value | 340,000 tested, 0.3% active | B-score at 10 µM;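 active = fluorescence-ratio B-score plate-corrected deviation score at least 3 library SD below zero, with starting fluorescence score within 5 deviations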;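 note: channel opened by trigger with iodide after compound preincubation; score built on the fluorescence ratio of max minus min over baseline; more negative score means more quench and so TMEM16A activation or potentiation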
CHT inh: human CHT choline transport inhibition; Q9GZV3; CHT-expressing cells, membrane potential dye, choline response; stronger effect = lower value; B-score at 10 µM; 310,000 tested, 0.86% active;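 active = B-score over 3 SD under the library average, and starting fluorescence ratio not unusually high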;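 note: choline stimulus applied at its EC90 after an EC20 pre-addition; B-score computed on integrated fluorescence ratio after choline addition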
TMEM16A inh: mouse TMEM16A channel inhibition, primary screen. Q8BHY3. HEK293 TMEM16A/YFP iodide influx fluorescence, ionomycin. normalized B-score (activity score, 25-100; higher = stronger inhibition) at 10 µM. 310,000 tested, 1.2% active. AID 588511;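 active = ratio plate-corrected score three or more library SD toward inhibition, starting fluorescence score within five deviations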;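 note: score derived from kinetic fluorescence span divided by baseline fluorescence per well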
CHT block conf: confirmation of human choline transporter CHT inhibitors. 2,400 tested, 70% active. AID 493221. CHT activity remaining % of control (stronger effect = lower value), % at 10 µM. shares compounds with CHT inh. CHT-expressing cells, choline membrane potential dye; LV-to-AA substituted CHT, HEK293 cells;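 active = choline transporter activity left, mean of duplicates at 10 µM, below buffer-only control mean minus 3 SD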;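 note: depolarization triggered by choline at its EC90 following an EC20 pre-addition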
HEK293 MPD ctr: CHT inhibitor counter-screen hit in parental HEK293 cells; 2,400 tested, 4% active; shares compounds with CHT inh; membrane potential dye, choline response; active = decrease or increase beyond buffer ±3SD; membrane potential ratio readout (active if shifted either direction beyond buffer ±3SD; no single direction) at 10 µM; AID 493222;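 note: parental cells lack the transporter so any hit is non-specific; ratio is peak minus trough fluorescence over baseline after EC90 choline challenge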
TMEM16A reconf: TMEM16A (mouse) chloride channel inhibition, re-confirmation; inhibition, % at 10 µM; shares compounds with TMEM16A inh; 2,300 tested, 39% active; HEK293 TMEM16A/YFP-H148Q, iodide quench fluorescence; ionomycin added to raise cell calcium;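 active = mean duplicate percent inhibition, scaled so buffer wells are 0 and the reference blocker 100, over three buffer SD above buffer mean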
HEK293 Ca mobil: alters calcium mobilization in TMEM16A HEK293 cells, counter-screen; 2,300 tested, 2% active; calcium response (% of ionomycin), % at 10 µM; shares compounds with TMEM16A inh; AID 652231; TMEM16A/YFP HEK293, Fluo4 calcium mobilization;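 active = duplicate-averaged calcium signal over 20% of the ionomycin maximum, relative to buffer baseline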;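 note: each well's signal is peak minus trough fluorescence divided by its pre-addition baseline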
Parental YFP cnt: acts in parental YFP-HEK293 cells lacking TMEM16A, counter-screen | iodide YFP quench, ionomycin | shares compounds with TMEM16A inh | 2,300 tested, under 10 active | YFP ratio F(max-min)/F0 at 10 µM;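 active = yellow fluorescent protein signal ratio exceeding the buffer control mean by over 5 SD of those controls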;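 note: ratio is mean of duplicate wells from kinetic YFP trace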
ClC-1 inh: blocks the rat ClC-1 voltage-dependent chloride channel. shares compounds with TMEM16A inh. AID 652236. ratio percent, % at 10 µM. 2,300 tested, under 10 active. CHO ClC-1-YFP, iodide influx fluorescence quench; iodide control reads 0, buffer control 100;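 active = duplicate-mean ratio percent above the mean of iodide-only control wells, which defines zero, plus 5 of their SD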;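 note: higher percent means stronger block of ClC-1 iodide influx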
Of the large screens only hits and unclear results are named; the others gave an inactive call (follow-up assays come after a bar, where shown). Only some compounds are listed: those with a hit (about 2.3% of all), similar ones and a draw of the others.

Cc1ccc(C)c(S(=O)(=O)C(C#N)c2nc3ccccc3nc2N2CC(C)OC(C)C2)c1 (stereo not given)	CHT inh -8.1, TMEM16A inh 25 | CHT block conf 41% | HEK293 MPD ctr inactive | TMEM16A reconf 18% | HEK293 Ca mobil inactive | Parental YFP cnt inactive | ClC-1 inh inactive
O=c1[nH]c(=O)n(-c2ccc(F)cc2)c2c1C(C(F)(F)F)(C(F)(F)F)N=C(c1ccc(F)cc1)N2	CHT inh -7, TMEM16A inh 25 | CHT block conf 54% | HEK293 MPD ctr inactive | TMEM16A reconf 26% | HEK293 Ca mobil inactive | Parental YFP cnt inactive | ClC-1 inh inactive
CCCCSc1nc(C)cc(C)c1S(=O)(=O)c1ccccc1C	CHT inh -7.6, TMEM16A inh 100 | CHT block conf inactive | HEK293 MPD ctr inactive | TMEM16A reconf 22% | HEK293 Ca mobil inactive | Parental YFP cnt inactive | ClC-1 inh inactive
CCCOc1ccc(C(=O)NNC(=S)NC(=O)c2ccco2)cc1	CHT inh -7.9, TMEM16A inh 100 | CHT block conf 54% | HEK293 MPD ctr inactive | TMEM16A reconf 43% | HEK293 Ca mobil 62% | Parental YFP cnt inactive | ClC-1 inh inactive
Nc1nc2c(s1)CCc1ccccc1-2	none
CCC(C)c1ccccc1N1CC(C(=O)N2CCN(S(=O)(=O)c3cccc([N+](=O)[O-])c3)CC2)CC1=O (stereo not given)	none (no result: CHT PAM, CHT inh, TMEM16A inh)
FC(F)(F)c1cccc(-c2nc3nc(Cl)c(Cl)nc3[nH]2)c1	CHT inh -7.8, TMEM16A inh 25 | CHT block conf 50% | HEK293 MPD ctr inactive | TMEM16A reconf 31% | HEK293 Ca mobil inactive | Parental YFP cnt inactive | ClC-1 inh inactive
CCn1c(N2CCN(S(=O)(=O)c3ccc(Cl)cc3)CC2)nc2ccccc21	CHT inh -12, TMEM16A inh 25 | CHT block conf 44% | HEK293 MPD ctr inactive | TMEM16A reconf inactive | HEK293 Ca mobil inactive | Parental YFP cnt inactive | ClC-1 inh inactive
CCCN(CCC)C(=O)Cc1coc2ccc3ccccc3c12	none (no result: TMEM16A act)
COc1ccc(-c2nc(CN3CCN(c4ncnc5ccccc45)CC3)c(C)o2)c(OC)c1	CHT inh -5.1, TMEM16A inh 100 | CHT block conf 52% | HEK293 MPD ctr inactive | TMEM16A reconf 20% | HEK293 Ca mobil inactive | Parental YFP cnt inactive | ClC-1 inh inactive
c1csc(-c2noc(COc3ccc4c(c3)CCCC4)n2)c1	none | TMEM16A reconf inactive | HEK293 Ca mobil inactive | Parental YFP cnt inactive | ClC-1 inh inactive
COc1ccc(NC(=O)N(C)C[C@H]2Oc3ccc(NC(=O)Cc4ccccc4)cc3CC(=O)N([C@H](C)CO)C[C@H]2C)cc1	none (no result: CHT PAM, CHT inh, TMEM16A inh)
Cc1cc(O)ccc1C1(c2ccc(O)cc2C)OC(=O)c2ccccc21	CHT inh -12, TMEM16A inh 25 | CHT block conf 63% | HEK293 MPD ctr inactive | TMEM16A reconf 43% | HEK293 Ca mobil inactive | Parental YFP cnt inactive | ClC-1 inh inactive
Cc1cc(C)c(S(=O)(=O)/N=C2\C=C(Nc3ccc(C(=O)O)cc3)C(=O)c3ccccc32)c(C)c1	CHT inh -5.6, TMEM16A inh 25 | CHT block conf 25% | HEK293 MPD ctr inactive | TMEM16A reconf 26% | HEK293 Ca mobil inactive | Parental YFP cnt inactive | ClC-1 inh inactive
Cc1ccc(C(=O)OCC(=O)N2CCNC2=O)c(C)c1	none (no result: CHT PAM, CHT inh, TMEM16A inh)
O=C(COC(=O)CNC(=O)c1ccc(Cl)cc1Cl)NC1CCCCC1	none
CCCC(=NC(C)CC)C1=C(O)CC(c2ccccc2)CC1=O (stereo not given)	none
COc1ccc(CCNS(=O)(=O)c2ccc(Cl)cc2)cc1OC	none
C=CCc1ccc(O)c(-c2cc(CC=C)ccc2O)c1	CHT inh -9.9, TMEM16A inh 100 | CHT block conf 36% | HEK293 MPD ctr inactive | TMEM16A reconf 32% | HEK293 Ca mobil inactive | Parental YFP cnt inactive | ClC-1 inh inactive
C=CCn1c(NC(=O)c2ccccc2Cl)c(C#N)c2nc3ccccc3nc21	CHT inh -5.8, TMEM16A inh 100 | CHT block conf inactive | HEK293 MPD ctr inactive | TMEM16A reconf 54% | HEK293 Ca mobil inactive | Parental YFP cnt inactive | ClC-1 inh inactive
CC(/C=C1\SC(=S)N(C(C(=O)O)c2ccccc2)C1=O)=C\c1ccccc1 (stereo not given)	TMEM16A inh 100 | CHT block conf 46% | HEK293 MPD ctr inactive | TMEM16A reconf 72% | HEK293 Ca mobil inactive | Parental YFP cnt inactive | ClC-1 inh inactive
CC1CCN(C(=O)CSCC(=O)Nc2nc(-c3cccs3)cs2)CC1	CHT inh -5.3, TMEM16A inh 100 | CHT block conf inactive | HEK293 MPD ctr inactive | TMEM16A reconf inactive | HEK293 Ca mobil inactive | Parental YFP cnt inactive | ClC-1 inh inactive
COc1cc(CC2C(=O)OCC2C(=O)c2ccc3c(c2)OCO3)cc(OC)c1OC (stereo not given)	none (no result: CHT PAM, CHT inh, TMEM16A inh)
O=C(COc1ccccc1Br)c1ccc(O)cc1O	CHT inh -5.7, TMEM16A inh 100 | CHT block conf 54% | HEK293 MPD ctr inactive | TMEM16A reconf inactive | HEK293 Ca mobil inactive | Parental YFP cnt inactive | ClC-1 inh inactive
CCCC(=O)Nc1c2c(nn1-c1ccc(C)cc1)CS(=O)(=O)C2	CHT inh -6.1, TMEM16A inh 100 | CHT block conf inactive | HEK293 MPD ctr inactive | TMEM16A reconf inactive | HEK293 Ca mobil inactive | Parental YFP cnt inactive | ClC-1 inh inactive
CCOC(=O)CC1CCCCN1C(=O)c1cc(COc2cccc3cnccc23)on1 (stereo not given)	CHT inh -5.4, TMEM16A inh 25 | CHT block conf 69% | HEK293 MPD ctr inactive | TMEM16A reconf 46% | HEK293 Ca mobil inactive | Parental YFP cnt inactive | ClC-1 inh inactive
C=CCOc1ccc(C(=O)n2cc(C(=O)OC)c3ccccc32)cc1	none
